Experimental data from PubChem BioAssay AID1159580 (chemical genetic matrix, 2015).
Values joined by “and” are separate entries in the source; they are usually repeats but may differ in a detail not shown here. Equal entries are not always repeated. The whole screen tested about 5,500 compounds, of which about 2,000 (36%) were called active. Not shown: some 18% with an inconclusive outcome. Rule as the data show it: active = normalized growth mostly below about 0.91 (no sharp cut-off); inconclusive = no clear call, values can overlap the other calls; inactive = mostly above about 0.92. The list shows a part of the results.

Assay: chemical genetic growth profiling, strain panel (AID 1159580);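 also: tested at 20 µM; growth read once vehicle control cultures reached saturation at 30 °C; 1 = growth at the plate median or of vehicle wells; lower values mean less growth of the strain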
Conditions: S. cerevisiae deletion strains, growth OD

Measured: normalized growth

C[C@]12CCC3c4ccc(O)cc4CCC3C1CCC2=O (stereo partly drawn)
inactive: locus YAL013W, strain DEP1, hits give low values 0.968 | locus YAL021C, strain ccr4, hits give low values 1 | locus YAL026C, strain drs2, hits give low values 0.993 | locus YAL030W, strain snc1, hits give low values 1.01 | locus YBL061C, strain skt5, hits give low values 0.999 | locus YBR009C, strain hhf1, hits give low values 0.953 | locus YBR021W, strain FUR4, hits give low values 0.875 | locus YBR023C, strain chs3, hits give low values 1.01 | locus YBR171W, strain sec66, hits give low values 0.992 | locus YBR229C, strain ROT2, hits give low values 0.96 | locus YBR231C, strain swc5, hits give low values 0.975 | locus YBR279W, strain paf1, hits give low values 0.988 | locus YCL011C, strain gbp2, hits give low values 1.01 | locus YCL016C, strain dcc1, hits give low values 1.01 | locus YCL029C, strain bik1, hits give low values 0.952 | locus YCL061C, strain MRC1, hits give low values 1.01 | locus YCL069W, strain vba3, hits give low values 1 | locus YCR088W, strain abp1, hits give low values 1.01 | locus YDL005C, strain med2, hits give low values 1.02 | locus YDL035C, strain GPR1, hits give low values 0.87 | locus YDL040C, strain nat1, hits give low values 1.01 | locus YDL101C, strain DUN1, hits give low values 0.987 | locus YDL134C, strain PPH21, hits give low values 0.901 | locus YDL185W, strain tfp1, hits give low values 0.96 | locus YDL192W, strain arf1, hits give low values 0.98 | locus YDR001C, strain nth1, hits give low values 1.02 | locus YDR069C, strain doa4, hits give low values 0.993 | locus YDR101C, strain arx1, hits give low values 0.923 | locus YDR159W, strain sac3, hits give low values 0.959 | locus YDR297W, strain sur2, hits give low values 1.01 | locus YDR318W, strain mcm21, hits give low values 0.967 | locus YDR334W, strain swr1, hits give low values 1.02 | locus YDR335W, strain msn5, hits give low values 0.998 | locus YDR388W, hits give low values 0.987 | locus YDR502C, strain sam2, hits give low values 0.939 | locus YEL003W, strain gim4, hits give low values 0.942 | locus YEL037C, strain rad23, hits give low values 1.01 | locus YEL061C, strain CIN8 (second series), hits give low values 1 | locus YEL061C, strain CIN8, hits give low values 0.997 | locus YER015W, strain faa2, hits give low values 1.01 | locus YER016W, strain bim1, hits give low values 0.978 | locus YER110C, hits give low values 0.985 | locus YER111C, strain swi4, hits give low values 1.02 | locus YER155C, strain BEM2 (second series), hits give low values 0.905 | locus YER155C, strain BEM2, hits give low values 1 | locus YER167W, strain BCK2, hits give low values 1.03 | locus YFR010W, strain ubp6, hits give low values 1 | locus YGL078C, strain dbp3, hits give low values 0.969 | locus YGL086W, strain mad1, hits give low values 0.959 | locus YGL167C, strain pmr1, hits give low values 1.03 | locus YGL173C, strain kem1, hits give low values 0.963 | locus YGL227W, strain vid30, hits give low values 1.03 | locus YGL240W, strain doc1, hits give low values 0.944 | locus YGL248W, strain PDE1, hits give low values 0.962 | locus YGL253W, strain hxk2, hits give low values 0.951 | locus YGR135W, strain pre9, hits give low values 1.02 | locus YGR252W, strain gcn5, hits give low values 0.874 | locus YHR013C, strain ard1, hits give low values 1.01 | locus YHR027C, strain rpn1, hits give low values 1 | locus YHR030C, strain SLT2, hits give low values 1.01 and 0.986 | locus YHR079C, strain IRE1 (second series), hits give low values 0.992 | locus YHR079C, strain IRE1, hits give low values 0.989 | locus YHR094C, strain hxt1, hits give low values 0.999 | locus YHR129C, strain ARP1, hits give low values 1.01 | locus YHR142W, strain chs7, hits give low values 0.949 | locus YHR200W, strain rpn10, hits give low values 0.984 | locus YIL066C, strain RNR3, hits give low values 0.982 | locus YIL073C, strain SPO22, hits give low values 0.94 | locus YIL125W, strain kgd1, hits give low values 0.986 | locus YIR030C, strain dcg1, hits give low values 1.02 | locus YJL092W, strain hpr5, hits give low values 1.02 | locus YJL095W, strain BCK1 (second series), hits give low values 1.01 | locus YJL095W, strain BCK1, hits give low values 0.919 and 0.992 | locus YJL115W, strain asf1, hits give low values 1.02 | locus YJL129C, strain trk1, hits give low values 1.03 | locus YJL134W, strain LCB3, hits give low values 0.992 | locus YJL154C, strain vps35, hits give low values 1.02 | locus YJL164C, strain tpk1, hits give low values 0.957 | locus YJL166W, strain qcr8, hits give low values 0.987 | locus YJL168C, strain set2, hits give low values 1 | locus YJL187C, strain SWE1 (second series), hits give low values 0.969 | locus YJL187C, strain SWE1, hits give low values 1.01 | locus YJR043C, strain POL32, hits give low values 0.937
active: locus YDL074C, strain BRE1, hits give low values 0.766 | locus YDR137W, strain rgp1, hits give low values 0.682 | locus YDR162C, strain NBP2, hits give low values 0.761 | locus YDR195W, strain ref2 1.26 [resistant] | locus YDR392W, strain spt3, hits give low values 0.625
